Results with a measured potency or affinity are listed apart.

Drawing on ChEMBL document CHEMBL4513135, “CO-ADD screening of IQOG CSIS (Spain) compounds”, this text covers Inhibition for 23 compounds.

The subject of test [1] is Staphylococcus aureus. To be noted: Concentration 32 ug.mL-1; ASSAY_TEST Inhibition of Bacterial Growth; detection method Absorption (OD600); MEDIA CAMHB; plate type 384well; NBS; CORNING #3640; time 18 hr.
The subject of test [2] is Escherichia coli. Conditions: Concentration 32 ug.mL-1; ASSAY_TEST Inhibition of Bacterial Growth; detection method Absorption (OD600); MEDIA CAMHB; plate type 384well; NBS; CORNING #3640; time 18 hr.

Regarding `C#CCN(C)Cc1cc2cc(OCCCCC3CCN(Cc4ccccc4)CC3)ccc2n1C.Cl`, the Inhibition (as a rule, the change of the read-out against control, counted positive when it falls) in test [1] is reported as 41%; in test [2] it was -14.71%.

Consider `O=C(N/N=C/c1c[nH]c2ccccc12)c1ccc(Cl)cc1`, for which the Inhibition in test [1] is recorded as 3.32%; in test [2], 9.43%.

As to `N#Cc1cc2c(N)c3c(nc2nc1Cl)CCN(Cc1ccccc1)C3`, the Inhibition is recorded as 31.61% in test [1] and -4.39% in test [2].

Regarding `CNCc1cc2cc(OC)ccc2n1C.Cl`, the Inhibition in test [1] is given as 10.42%; in test [2], -0.77%.

Consider `CC(=O)O[C@H]1CC[C@H](NC(=O)c2ccccc2)CC1`, for which the Inhibition was 27.4% in test [1] and -7.44% in test [2].

Regarding `CCOC(=O)C1=C(C)Oc2nc3c(c(N)c2C1c1nccn1C)CCCCC3` (stereo unspecified), the Inhibition is recorded as 10.64% in test [1] and -6.7% in test [2].

Turning to `N#C/C(=C\c1ccccc1Cl)C(=O)c1ccccc1`, the results for the Inhibition in test [1] and in test [2] were 33.12% and 20.31%, respectively.

Regarding `C#CCN(C)c1nc(Cl)c(C#N)c(-c2ccccc2)c1C#N`, the Inhibition in test [1] is recorded as 13.59%; in test [2], -10.42%.

Regarding `Cc1cnc(NC(=O)OC(C)(C)C)c(Br)c1`, the Inhibition in test [1] was 34.57%; in test [2], -15.12%.

`Cn1cc(C(=O)NN)c2ccccc21`: the Inhibition stood at 4.01% in test [1] and 20.35% in test [2].

Turning to `C#CCN(C)Cc1cc2cc(OCc3ccc(OC)c4ncccc34)ccc2n1C`, the Inhibition is 3.95% in test [1] and -18.67% in test [2].

Turning to `COc1ccc2cc(C3C4=C(CC(C)(C)CC4=O)Oc4nc5c(c(N)c43)CCCC5)c(Cl)nc2c1` (stereo unspecified), the Inhibition in test [1] is listed as 25.96%; in test [2], 20.91%.

On to `COC(=O)C(NC(=O)c1ccccc1)=C(C)c1ccccc1`, for which the Inhibition in test [1] is recorded as 11.03%; in test [2] it was 2.63%.

With `C#CCN(C)Cc1cc2cc(O)ccc2n1C.Cl`, the Inhibition was 21.22% in test [1] and -11.62% in test [2].

`CCOC(=O)c1cc2ccccc2[nH]1`: the Inhibition in test [1] amounted to 8.39%; in test [2] it was 13.65%.

For the compound `COc1ccc(C2C(C#N)=C(N)Oc3ccc4ccccc4c32)cc1OC` (stereo unspecified), the Inhibition in test [1] is 19.72%; in test [2] it was -23.42%.

In the case of `CCOC(=O)C1=C(C)OC(N)=C(C#N)C1c1ccc([N+](=O)[O-])cc1` (stereo unspecified), the Inhibition is 16.31% in test [1] and -9.87% in test [2].

For the compound `N#Cc1cc(C#N)c(N2CCC(Cc3ccccc3)CC2)nc1N`, the Inhibition in test [1] was -2.68%; in test [2], -8.44%.

`COc1ccc2cc(C=O)c(Cl)nc2c1`: the Inhibition in test [1] worked out at 17.7%; in test [2] it was 25.34%.

On to `C#CCNc1nc(NCC#C)c(C#N)cc1C#N`, for which the Inhibition in test [1] was -5.55%; in test [2] it was -10.16%.

Regarding `Cl.N#Cc1cc(C#N)c(N2CCCC2)nc1Cl`, the Inhibition in test [1] is on record as 37.39%; in test [2], -6.69%.

On to `CC1Cc2c(nc3c(c2N)CCCC3)NC1=O` (stereo unspecified), for which the Inhibition in test [1] was 29.78%; in test [2], -3.82%.

On to `CCOC(=O)c1cn(C)c2ccccc12`, for which the figures for the Inhibition in test [1] and in test [2] were 5.67% and 4.13%, respectively.
